This is one part of the list. No count for the full screen is at hand.
B1: VH:VL chains; a variant is named by its letters at X, in order (parent)
chain 1: QVQLVQSGAEVKKPGASVKVSCKASGYTFTDYXMHWVRQAPGQGLEWMGXVNPNXXXTTYNQKFEGRVTMTTDTSTSTAYMELRSLRSDDTAVYYCARXNXLDXWGQGTTVTVSS
chain 2: DIQMTQSPSSLSASVGDRVTITCSVSSSVSSIYLHWYQQKPGKAPKLLIYSTSNLASGVPSRFSGSGSGTDFTLTISSLQPEDFATYYCQVYSGYPLTFGGGTKVEIK

Variants of: B1
Experiment: yeast display scFab, FACS + sequencing
Details: with MET
How it was run: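 Antigen binding was called positive for sequences present in both antigen-positive samples and negative for those present only in the input. These calls came from deep sequencing, in two replicates, of round-3 sorted and input populations from a heavy-chain CDR mutant scFab yeast surface library. The library was first enriched twice magnetically on HGFR-Fc-coated Protein A beads and then by FACS, gating the top 50% antigen-positive cells after 3 h labelling at room temperature with 1 nM HGFR-Fc plus anti-Myc in PBSB with 1% milk.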

Variant | antigen binding call
YERRDVLY | no binding
YRRGSVGA | binds
YARRDVGA | no binding
YEKGGDGA | no binding
YRTEDVGA | no binding
YRKKSVGA | no binding
YRRGGDGA | binds
YREGGDGA | no binding
YRRGGVGA | binds
AGGENDGD | no binding
SGTKGYWD | no binding
DTKAAAGD | no binding
VEGGGDGV | no binding
YRGRSASV | binds
ARGRSDAV | no binding
DAGGASSV | no binding
YRGRSSSV | binds
YTGTSSSV | no binding
FARETFGV | no binding
VETEGDWY | no binding
YGRRGFSV | no binding
YRRRGVGV | binds
YARRGSGV | no binding
YRRRGASV | binds

Variant | antigen binding call
YREEGDGV | no binding
YRRRGSGV | binds
YRRRGDGV | binds
VETRSDVA | no binding
VTGTSDLY | no binding
VTAGDDVY | no binding
DAGRGDGF | no binding
YKRRDFGV | no binding
YRRRGFGV | binds
YRRRGAGV | binds
DARRGAGV | binds
DAGGAAGV | no binding
DATGGYAV | binds
YATGGYAV | no binding
DAAGAAGV | no binding
VATGGYAV | no binding
VTGTGAVV | no binding
VEGTNDVV | no binding
YARADAAA | no binding
DKEGGAAA | no binding
YKRGGAAA | binds
AKRGSAAV | no binding
FKRKAAAA | no binding
VKRGSAAV | binds

Variant | antigen binding call
YTRAGAAA | no binding
YKRGSAAA | binds
VKGRAAVA | no binding
VTTKSAAV | no binding
VKRGSAAA | binds
DAGTGDGV | no binding
DEGRGDGV | no binding
VTGESAAV | no binding
DEARSDGA | no binding
YRRRGSSD | binds
FRTRGSSD | binds
FRRRGSSD | binds
FRREGSSD | no binding
YRRRGYSD | no binding
YRRRGASD | binds
YAGTGDLV | no binding
YRTRSSGA | binds
DETRSAGA | no binding
YRTRSAGA | binds
VRTRSFGA | no binding
SGRGNDAV | no binding
YRRGGYAV | binds
YRTRGYAV | no binding
YARAGYAV | no binding

Variant | antigen binding call
YTRGADGV | no binding
DARGGAAV | no binding
YRKGGAAV | binds
YRRGAAAV | binds
YRRGGAAV | binds
ARRGAYGV | no binding
AEGTSAVF | no binding
DAGGGDGA | no binding
AARADFGV | no binding
ATTKSDGA | no binding
VATRGFWD | no binding
VRTRGSWD | binds
DATRSSWD | no binding
YRTRSSWD | binds
YRTRGSWD | binds
DRGKNDGD | no binding
DKEGGDGA | no binding
YRRRSAVA | binds
YRRRSAGA | binds
DREEGAGA | no binding
DREGDAVA | no binding
VTGGDDGA | no binding
VEGADAVA chain 1 G106S | no binding
AGGGNSGV | no binding

Variant | antigen binding call
VKGRASWS | no binding
SKGRSSWS | no binding
YKGRGSWS | binds
VKGRGSWS | binds
VKGKSSWS | no binding
VKGTDAWY | no binding
YKGGSAGY | binds
YKGEDDVY | no binding
YKGTDAWY | no binding
YKGGSDVY | binds
YEGGGDVY | no binding
YKGGSAWY | binds
VKGGAAVY | no binding
DEKEGDAA | no binding
YRGGAAWD | binds
YRGGAAWY | binds
YEGGADVD | no binding
YAGGAYLY | no binding
YRRRGSLD | binds
YRARGDLD | binds
YTGTSDLD | no binding
YRRRGFVD | binds
YRRRGSVD | binds
YRRRGFGD | no binding

Variant | antigen binding call
DGARNSGV | no binding
FAGRAAWA | no binding
SETTDDVA | no binding
AGGGNDVY | no binding
YRRRGDVD | binds
YARADSLD | no binding
YRRRSSVD | binds
YRRRGYVD | no binding
YTERGDVD | no binding
DARRGSGD | no binding
YARRGSLD | binds
YRRRGAVD | binds
SEGTGDWV | no binding
VEEEGDSA | no binding
VETEGDVA | no binding
YRRRGSWD | binds
YRRRGDLD | binds
YRREGSLD | binds
AEARSDGA | no binding
SEGRGAWY | binds
SEGRGDVY | no binding
AEGRGAVY | no binding
SRGRGAWY | binds
VETGNDGV | no binding

Variant | antigen binding call
ATRGADAV | no binding
YRGRGFVD | binds
YRGRGVVD | binds
YRGGGVVD | binds
YREGDFVD | no binding
YRGRDFVD | no binding
YAGTGVVD | no binding
YAGRGVVD | no binding
VTGGDSWF | no binding
AGTRSFGY | no binding
FRAGGAVD | binds
FTEEGAVD | no binding
FRATSAVD | no binding
FRAGGSVD | binds
SKTKSSAS | no binding
YKARGSGS | binds
DKAGGDGS | no binding
VKKTGSGA | no binding
VKARGSVA | binds
VKAGDSGA | no binding
VTTKSSVA | no binding
VKEGGDVA | no binding
YKAGGSAS | binds
VKARGSGA | binds

Variant | antigen binding call
VAGGDDGF | no binding
SKTKSDGV | no binding
VKARGSLA | binds
YKARGAWA | binds
YMAEGSGA | no binding
YEARNAGA | no binding
YKARGSGA | binds
VKERGAVA | no binding
VKEGGSSA | no binding
YKARGAGA | binds
YTERAAWA | no binding
SAAGSVWY | no binding
VKEGGDGA | no binding
DEAGDAVV | no binding
SAGRGFGF | no binding
SRGRGAGF | binds
SRGRGAWF | binds
AKGKASSD | no binding
YKAGGYSD | no binding
YKRKSASD | binds
AKTGDSSD | no binding
VKRGSSSD | binds
YKAGDSSD | binds
AKAADSSD | no binding

Variant | antigen binding call
YARADSSD | no binding
YKRGSSSD | binds
VAEKGDVF | no binding
VTGEDDWV | no binding
DREGDDAV | no binding
SEARSDSF | no binding
YKRRDASD | no binding
YKRGSASD | binds
AKAGGASD | no binding
DTTGSDAV | no binding
VAGTDDWV | no binding
YRRRGFAV | binds
YRATDFVV | no binding
YRRGGFVV | binds
YRRRGFVV | binds
YRAGGFVV | binds
YTATGFAV | no binding
ATAGSASD | no binding

Source: the emibetuzumab library of Makowski et al. (2022)
